Each sequence was assayed on RXRa DBDmut IVT, anti-RXR (DBD mutation: RXRa K156A/R161A, NR concentration 90 nM) (assay: PBM binding z-score (relative to random genomic background probes); higher = stronger binding; sequences stand for … in GC…GCGATTGACAGCGTAGAATGAAGG).
Method in brief: (§1)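 On custom Agilent 4×180K arrays, double-stranded probes with 34-nt variable regions carried direct-repeat seeds, single-nucleotide variants, half-site ablations or random human genomic background. Ligand-free nuclear receptor dimers were applied for 1 h, and binding was read with antibodies against each partner (one per run). Binding z-scores come from regression-normalized fluorescence, with the random background probes as reference.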

Row | Sequence | PBM binding z-score
1 | CAAACTAGGTCACAGAGGTCACAGTCCGTGCGTA | 2.76
2 | GGAGACAGGTGAAACGCAGGTAACTCAGGGTGGC | -0.648
3 | CCTATTAGTTGATCATAAGGGCAACCGAAGCTCG | 0.845
4 | GGAACGAGGGCATTTGAGTTGATAGCATGGCGAT | 3.42
5 | GCTTACGGGTCATAGGTTATAGCATGAATAGAAT | 2.34
6 | TCTTGTAGATCAAGCAGGTTAAGGAAGCCTGAGT | 0.415
7 | CCAAGTTGGTCAAGGTCACACACGCTATAGGTAC | 2.86
8 | CCTAACAGGCCAATCTGGGTCACTCAAGGCTTGA | 0.498
9 | GCTAGCAGGCCATTTGGTTCACTCAATGACGGGC | 0.552
10 | ACTCGGAGGACAAAGGTCAGAGCAACGCCAGTGA | 1.26
11 | ATCTCTAGGTAAAGATAGATCAGTGAATGCAAAT | -0.154
12 | AGAATGAGGTTACCAAAGATCACGGAAACGCTTG | 1.17
13 | TCAAATAGGTAATACAGGTGAAAGTCGGCATCTA | 1.74
14 | CCGACTGGGGCAAAGGATACCATACTCAGTACGA | -0.0232
15 | CTCGTAAGGTCGGTTGAGGTGAGTATACGGATAA | 1.26
16 | GCGATTGGGGCATCAGCAGGTTACCATAACTTAA | 0.393
17 | ATCTCTAGGTAAGACTCAGGTCAGTGAAGAACGC | 0.359
18 | TCATATAGGTAAACAGGTGGAAGTCCGTAAGTTA | 1.38

Each sequence was assayed on RXRa homodimer (NR concentration 180 nM) in the same assay as above.
Method in brief: as §1

Row | Sequence | PBM binding z-score
19 | TATACAGGGTCAAAGGCCAGTGTACGAATGTCGA | 7.04
20 | AGAACGAGGGCACTCTGAGTTGATAGCAGAGTAG | 0.823
21 | CCTAGTTGGTCAGGCGGTCACACACCGGATATGA | 0.344
22 | CCTCGGAGGACAACAGGAGGTCAGAGCAGCCAGA | 2.05
23 | GCAGACAGGTGAAACGTAGGTAACTCAGGGTGGC | 0.858
24 | GATACAGGGTCAGTTAGAGGCCAGAGTATGGAAA | 3.67
25 | CGAACTAGGTCATCCAGGGCAGTGAATACATTGA | 2.97
26 | TCTCGGAGGACACTAAGGTCAGAGCTTTCCAGAG | 2.26
27 | CAAACTAGGTCAAGAGGGCAAAGTCCGCTTCCCG | 4.07
28 | GCATATAGGTAATACAAGGAGAAAGTCCGATTGT | -0.0159
29 | TCTTGTAGATCATCAGGTTAAGAAAGCTGGCCAA | 0.451
30 | CTCGAAATGTCGGTTGAGGTGAGTATACGGATAA | 0.114
31 | AGAATGAGGTGACCAAAGATCAGGGAAACGCTTG | 1.51
32 | TCATACAGGTGAAGGTAACTCAGGTACGCAGTCG | 1.42
33 | ACAAACAGGTGATGAAGGTAACTCAGGCTATCAT | 0.602
34 | ATACCAAGGTGATCGTGAGGTCGTTCATACTAAC | 1.58
35 | ATCGCAAGGTCGAAGGTGAGTATACCCACCCGAA | 2.93
36 | CATACAGGGTCAGCTAGGCTAGAGTAGGGACGGC | 3.94
37 | CCGAGTTGGTCAGGAGGTCACACACCGGATATGA | 4.96
38 | CCGACTGGGGTAAAGGTTACCATACTCAGTACGA | 3.27

Row | Sequence | PBM binding z-score
39 | TCTTGTAGCTCAAGCAGGTTAAGAAAGCCTGAGT | -0.207
40 | CAAACTAGGTCAAAGGTCGAAGTCGAGCCAACCA | 8.7
41 | CAAACTAGGTCACAGAGGTCACAGTCCGTGCGTA | 7.39
42 | GGAGACAGGTGAAACGCAGGTAACTCAGGGTGGC | 0.638
43 | CCTATTAGTTGATCATAAGGGCAACCGAAGCTCG | 0.308
44 | GGAACGAGGGCATTTGAGTTGATAGCATGGCGAT | 0.881
45 | GCTTACGGGTCATAGGTTATAGCATGAATAGAAT | 6.22
46 | TCTTGTAGATCAAGCAGGTTAAGGAAGCCTGAGT | 0.299
47 | CCAAGTTGGTCAAGGTCACACACGCTATAGGTAC | 5.31
48 | CCTAACAGGCCAATCTGGGTCACTCAAGGCTTGA | 0.758
49 | GCTAGCAGGCCATTTGGTTCACTCAATGACGGGC | -0.107
50 | ACTCGGAGGACAAAGGTCAGAGCAACGCCAGTGA | 5.09
51 | ATCTCTAGGTAAAGATAGATCAGTGAATGCAAAT | -0.137
52 | AGAATGAGGTTACCAAAGATCACGGAAACGCTTG | 2.95
53 | TCAAATAGGTAATACAGGTGAAAGTCGGCATCTA | 1.14
54 | CCGACTGGGGCAAAGGATACCATACTCAGTACGA | 0.075
55 | CTCGTAAGGTCGGTTGAGGTGAGTATACGGATAA | 1.44
56 | GCGATTGGGGCATCAGCAGGTTACCATAACTTAA | 0.323
57 | ATCTCTAGGTAAGACTCAGGTCAGTGAAGAACGC | 0.773
58 | TCATATAGGTAAACAGGTGGAAGTCCGTAAGTTA | 0.624

What follows are sequences tested on THRa:RXRa (NR concentration 90 nM, RXRa partner concentration 90 nM) in the same assay as above.
Method in brief: as §1

Row | Sequence | PBM binding z-score
59 | TATACAGGGTCAAAGGCCAGTGTACGAATGTCGA | 3.57
60 | AGAACGAGGGCACTCTGAGTTGATAGCAGAGTAG | 1.29
61 | CCTAGTTGGTCAGGCGGTCACACACCGGATATGA | 0.232
62 | CCTCGGAGGACAACAGGAGGTCAGAGCAGCCAGA | 2.86
63 | GCAGACAGGTGAAACGTAGGTAACTCAGGGTGGC | 1.2
64 | GATACAGGGTCAGTTAGAGGCCAGAGTATGGAAA | 2.73
65 | CGAACTAGGTCATCCAGGGCAGTGAATACATTGA | 3.78
66 | TCTCGGAGGACACTAAGGTCAGAGCTTTCCAGAG | 3.71
67 | CAAACTAGGTCAAGAGGGCAAAGTCCGCTTCCCG | 3.04
68 | GCATATAGGTAATACAAGGAGAAAGTCCGATTGT | 1.9
69 | TCTTGTAGATCATCAGGTTAAGAAAGCTGGCCAA | 0.929
70 | CTCGAAATGTCGGTTGAGGTGAGTATACGGATAA | 3.31
71 | AGAATGAGGTGACCAAAGATCAGGGAAACGCTTG | 2.53
72 | TCATACAGGTGAAGGTAACTCAGGTACGCAGTCG | 1.67
73 | ACAAACAGGTGATGAAGGTAACTCAGGCTATCAT | 1.19
74 | ATACCAAGGTGATCGTGAGGTCGTTCATACTAAC | 3.38
75 | ATCGCAAGGTCGAAGGTGAGTATACCCACCCGAA | 2.12
76 | CATACAGGGTCAGCTAGGCTAGAGTAGGGACGGC | 2.84
77 | CCGAGTTGGTCAGGAGGTCACACACCGGATATGA | 3.47
78 | CCGACTGGGGTAAAGGTTACCATACTCAGTACGA | 2.05

Row | Sequence | PBM binding z-score
79 | TCTTGTAGCTCAAGCAGGTTAAGAAAGCCTGAGT | 0.103
80 | CAAACTAGGTCAAAGGTCGAAGTCGAGCCAACCA | 4.01
81 | CAAACTAGGTCACAGAGGTCACAGTCCGTGCGTA | 4.67
82 | GGAGACAGGTGAAACGCAGGTAACTCAGGGTGGC | 1.48
83 | CCTATTAGTTGATCATAAGGGCAACCGAAGCTCG | 1.69
84 | GGAACGAGGGCATTTGAGTTGATAGCATGGCGAT | 3.57
85 | GCTTACGGGTCATAGGTTATAGCATGAATAGAAT | 2.9
86 | TCTTGTAGATCAAGCAGGTTAAGGAAGCCTGAGT | 0.262
87 | CCAAGTTGGTCAAGGTCACACACGCTATAGGTAC | 4.06
88 | CCTAACAGGCCAATCTGGGTCACTCAAGGCTTGA | 3.85
89 | GCTAGCAGGCCATTTGGTTCACTCAATGACGGGC | -0.195
90 | ACTCGGAGGACAAAGGTCAGAGCAACGCCAGTGA | 3.55
91 | ATCTCTAGGTAAAGATAGATCAGTGAATGCAAAT | 0.0339
92 | AGAATGAGGTTACCAAAGATCACGGAAACGCTTG | 3.03
93 | TCAAATAGGTAATACAGGTGAAAGTCGGCATCTA | 0.877
94 | CCGACTGGGGCAAAGGATACCATACTCAGTACGA | -0.155
95 | CTCGTAAGGTCGGTTGAGGTGAGTATACGGATAA | 5.11
96 | GCGATTGGGGCATCAGCAGGTTACCATAACTTAA | 1.03
97 | ATCTCTAGGTAAGACTCAGGTCAGTGAAGAACGC | 2.67
98 | TCATATAGGTAAACAGGTGGAAGTCCGTAAGTTA | 0.188

From the supplement of paper PMC6555819
